In the library only some 6.6% were active in any assay of this set; here they are far more common.
HT1080 IDH1KD tx – HT-1080 IDH1 knockdown cell toxicity (counter line); HT-1080 IDH1 knockdown viability, ATP luminescence, 48 h; Potency, µM (top dose mostly 46.1 µM), without a hit: at the top dose activity, negative = toxicity, usual class: cytotoxic; 2% of 360,000 active;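 further: 0% = DMSO wells and -100% = cell-free medium wells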
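Using the IDH1-knockdown HT-1080 line run in the same batch and compound series as the NT line, viability after 48 h at 37 °C was determined by CellTiter-Glo luminescence and expressed as % activity.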
TGFb SMAD3 inh – TGF-b pathway inhibition. AID 588855. 1.2% of 410,000 active. Potency, µM (titrated, usually from 46.1 µM), without a hit: top-dose activity, negative = inhibition, most hits filed as inhibitors. HepG2 CAGA-GFP TGF-b/SMAD3 reporter, GFP fluorescence, 18 h; TGF-beta stimulated, 500 pg/mL final; further: on the % scale 0 is the no-effect control and ±100 the full control effect; nearly all actives have a fitted effect of over 65% in size
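First, reporter cells (HEPG2 CAGA-GFP) rested 2 h at 37 degrees C. Next, compounds were pinned in and TGF-beta added to 500 pg/mL final. After 18 h, GFP was imaged per cell and summed per well.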
KB-3-1 cytotox – kills parental KB-3-1 adenocarcinoma cells; KB-3-1 viability, CellTiter-Glo ATP luminescence, 72 h; Potency, µM (doses to about 46.1 µM), actives largely listed as cytotoxic; 1.4% of 400,000 active; AID 1347075; further: on the % scale 0 is the no-effect control and ±100 the full control effect; nearly all actives have a fitted effect of over 60% in size
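72 h, 37 °C compound treatment of KB-3-1 parental cells; CellTiter-Glo added, 10 min, luminescence read. Data corrected against DMSO-only plates and normalized before curve fitting.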
HepG2 tox – HepG2 cytotoxicity, counter-screen for TGF-b inhibitors; HepG2 CAGA-GFP viability, ATP luminescence, 18 h; 0.76% of 410,000 active; AID 588856; Potency, µM (doses to about 46.1 µM), without a hit: at the highest dose activity change, negative = cytotoxicity, actives largely listed as cytotoxic
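HepG2 CAGA-GFP cells (1000/well, DMEM with 1% FBS) received compound, then TGF-beta at 500 pg/mL final, and were incubated 18 hours at 37 degrees C. Viability was read by CellTiter-Glo luminescence. Media-only wells were set as complete cell-killing and DMSO as no toxicity.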
KB-V1 cytotox – kills drug-selected multidrug resistant KB-V1 cells; KB-V1 MDR cells viability, CellTiter-Glo, 72 h; Potency, µM (doses to about 46.1 µM), most hits filed as cytotoxic; 3.4% of 400,000 active; AID 1347076; further: on the % scale 0 is the no-effect control and ±100 the full control effect; nearly all actives have a fitted effect of over 60% in size
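KB-V1 cells (P-gp-expressing MDR subline of KB-3-1) in phenol-red-free DMEM with 10% FBS were exposed to library compounds over a concentration series for 72 h at 37 degrees C. Viability read by CellTiter-Glo luminescence; concentration-effect curves fitted after normalization.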
HT1080-NT tox – kills 2HG-producing HT-1080-NT fibrosarcoma cells; Potency, µM (top dose mostly 46.1 µM), inactives show at the highest dose activity, negative = less viability, actives largely listed as cytotoxic; AID 686970; HT-1080-NT fibrosarcoma viability, CellTiter-Glo ATP luminescence, 48 h; 1.6% of 360,000 active;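 further: NT is the 2HG producing partner of a matched IDH1 knockdown line; 0% = DMSO-treated cells and -100% = media-only wells without cells; nearly all actives have a fitted effect of over 55% in size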
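Viability of the 2HG-overproducing fibrosarcoma line after 48 hours of compound exposure at 37 degrees C was determined by luminescence with CellTiter-Glo, and concentration-effect curves were then fitted and categorized.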
Numbers without * were called inactive; i = inactive; ? = inconclusive; · = no result given; ! = not confirmed by another sample; [ ] = another dose, or the depositor's remark. The call rests on the fitted dose curve; in most records, active means well fitted curve in the direction sought with a large enough effect; inconclusive means small, poorly fitted or top-dose-only effect, or another doubt; inactive means no such curve, though single readings can be large; an effect the other way counts as inactive or inconclusive. Potency means the concentration at half of the fitted maximal effect.

SMILES	HT1080 IDH1KD tx	TGFb SMAD3 inh	KB-3-1 cytotox	HepG2 tox	KB-V1 cytotox	HT1080-NT tox
Cn1cc(CN2CCC(C(=O)NC(c3ccc(-c4ccccc4)cc3)c3cnccn3)CC2)c2ccccc21 (centres undefined)	?	?	i	11µM*	i	5.2µM*
CCCCN(CCCC)CC(O)COc1ccccc1Br (centres undefined)	?	-11%	i	-43%	?	-23%
O=C(CCNS(=O)(=O)c1ccccc1Cl)N1CCN(c2ccccn2)CC1	7%	-4%	?	3%	16µM*	3%
COc1cccc(N2CCN(C(=O)c3ccc(C)c(NC(=O)c4nsc5ccccc45)c3)CC2)c1	·	0%	i	-6%	i	·
COCCNC(=O)c1cnn2c(C(F)(F)F)cc(-c3ccc4c(c3)OCO4)nc12	2%	1%	i	4%	2.1µM*	-13%
Cc1cc(C)c2cc(C)c3nnc(SCC(=O)NCc4ccc5c(c4)OCO5)n3c2c1	-3%	0%	i	2%	2.3µM*	-2%
CN(C)CCN1C(=O)C(=O)/C(=C(/O)c2ccc(S(=O)(=O)N3CCOCC3)cc2)C1c1ccccc1 (centres undefined)	-21%[9.24 µM]	-2%	i	-7%	i	-21%
O=C(Nc1nccs1)c1ccc(S(=O)(=O)NCC2CCCCC2)cc1	?	?	i	-5%	?	-30%
CCOC(=S)SCC(=O)N1CCc2cc(OC)ccc2C1C1C(=O)CCCC1=O (centres undefined)	23µM*	?	?	-1%	?	?
O=C(Cc1ccc(-c2ccccc2)cc1)NCCS(=O)(=O)N1CCN(c2ccccc2F)CC1	·	-2%	·	5%	·	·
O=C(COC(=O)c1cccc(Cl)c1)Nc1cccc(S(=O)(=O)NC2=NCCC2)c1	-1%	23%	i	-9%	i	4%
O=S(=O)(c1ccc(N2CCN(S(=O)(=O)c3ccccc3)CC2)nc1)N1CCCC1	-5%	5%	i	-10%	i	3%
CCc1nn(Cc2c(C)cc(C)cc2C)c(=O)c2cc3cc(C)ccc3n12	·	-19%	i	-8%	?	·
COc1cc(Cl)c(C)cc1NC(=O)Cn1cnc2sc(C)c(S(=O)(=O)N3CCCCC3)c2c1=O	·	?	i	-6%	i	·
CCCCCCN1C[C@@H](O)[C@H](n2cc(C3CC3)nn2)C[C@@H]1c1ccc(Cl)cc1	?	?	i	16µM*	i	-27%
CCC(OC(=O)c1ccc(S(C)(=O)=O)c([N+](=O)[O-])c1)C(=O)NC1C2CC3CC(C2)CC1C3 (centres undefined)	·	4.5µM*	i	5.6µM*	?	·
COc1ccc(CNC(=O)c2c3c(nc4ccccc24)C(=O)N(C2CCCCC2)C3)cc1	·	?	i	-26%	i	·
CCCc1cc(-c2[nH]ncc2-c2ccc3c(c2)OCCCO3)c(O)cc1O	-14%	?	?	-60%	?	-11%
COc1cccc(CNc2nc3cc(-c4ccc(C(=O)N5CCN(C)CC5)cc4)sc3c(=O)n2C)c1	15µM*	?	i	-44%	i	23µM*
CCN(CC)S(=O)(=O)c1ccc(NC(=O)CSc2cccc[n+]2[O-])cc1	10%	13%	i	10µM*	i	2%
O=C(Nc1cccc([N+](=O)[O-])c1)c1cnccn1	1%	?	i	-15%	?	6%
Cc1cc(C)cc(C(O)c2ncc(-c3ccccc3Cl)[nH]2)c1 (centres undefined)	21µM*	?	i	-33%	i	?
O=C(Nc1ccc(S(=O)(=O)N2CCOCC2)cc1)C1CCN(S(=O)(=O)c2ccccc2)CC1	-15%	-14%	?	-11%	i	-13%
CCOC(=O)N1CCN(Cc2cc(=O)oc3ccc(Cl)cc23)CC1	4%	0%	i	1%	18µM*	-5%
Cn1c(=O)c2c(nc(N/N=C/c3ccncc3)n2Cc2ccccc2)n(C)c1=O	-11%	3%	i	-1%	i	-9%
SMILES	HT1080 IDH1KD tx	TGFb SMAD3 inh	KB-3-1 cytotox	HepG2 tox	KB-V1 cytotox	HT1080-NT tox
Cc1ccc(C2(CCNC(C)c3cccs3)CCOC(C(C)C)C2)cc1 (centres undefined)	?	?	i	-22%	i	16µM*
CN[C@@H](C)C(=O)NC[C@H]1O[C@@H](n2cnc3c(N)ncnc32)[C@H](O)[C@@H]1O	5%	17%	i	-3%	i	7%
Cn1c(/C=N/Nc2nc3ccccc3[nH]2)nc2ccccc21	?	?	?	-24%	i	-30%
Cc1c(Cl)c([N+](=O)[O-])nn1CCCC(=O)N1CCN(c2ccccc2)CC1	4%	-1%	i	-11%	i	4%
CC(=O)Nc1ccc(CNc2nc3cc(-c4ccsc4)sc3c(=O)n2C)cc1	-26%	?	?	-17%	23µM*	-9%
COCCCNC(=O)C[C@H]1C[C@H](C(=O)N2CCCCC2)[C@@]2(CCc3ccccc3)c3[nH]c4cc(-c5ccco5)ccc4c3CCN2C1=O	?	?	i	-1%	i	-22%
CCC(=O)Nc1ccc(C(=O)CSc2nc3ccc(C)cc3[nH]2)cc1	1%	-7%	?	5%	i	-4%
Cc1cccc(CSC(=N)N)c1	6%	-6%	i	6%	i	12%
O=C(NCc1ccc(Cl)cc1)C1CCCN(C(=O)c2cnn(-c3ccc(F)cc3)c2-n2cccc2)C1 (centres undefined)	·	0%	·	-28%	·	·
CCc1ccc(NC(=O)CSc2nc3c(c(=O)[nH]2)CN(Cc2ccc(C)cc2)CC3)cc1	·	-24%	i	1%	i	·
Cc1cc(-c2nnc3n2N=C(c2ccc(-c4ccccc4)cc2)CS3)n[nH]1	?	?	?	-14%	i	23µM*
O=C(NCc1ccco1)/C(=C/C=C\c1ccccc1)NC(=O)c1ccc(Br)o1	?	-24%	?	-6%	4.1µM*	0%
CN1C(=O)C(O)(CC(=O)c2ccc(F)cc2)c2cc(Br)ccc21 (centres undefined)	-2%	-9%	26µM*	-6%	i	?
CCN(CC)S(=O)(=O)c1ccc2c(c1)N(CC(=O)N1CCN(c3cccc(Cl)c3)CC1)C(=O)CO2	·	?	i	-30%	i	·
Cc1cc(NC(=O)CCSc2nc(-c3ccco3)cc(C(F)(F)F)n2)no1	?	?	i	-29%	i	?
CCc1ccc(NS(=O)(=O)c2ccc(-c3cc(C)no3)cc2)cc1	·	?	·	11µM*	·	·
CCOC(=O)Cc1ccc(NC(=O)N(Cc2ccc(CC)cc2)Cc2cn[nH]c2-c2ccc(OC)cc2)cc1	·	?	i	-35%	?	·

Screens: PubChem BioAssay, National Center for Advancing Translational Sciences (NCATS)
